From PubChem BioAssay (NCATS)
Inconclusive results are not listed. Activity calls are given as the source filed them. Unless noted, the call rests on the fitted dose curve; in most records, active means well fitted curve in the direction sought with a large enough effect; inconclusive means small, poorly fitted or top-dose-only effect, or another doubt; inactive means no such curve, though single readings can be large; an effect the other way counts as inactive or inconclusive.

target: Cytochrome P450 2D6 (Homo sapiens) (UniProt P10635); test: qHTS Assay for Inhibitors and Substrates of Cytochrome P450 2D6 (AID 891); conditions: recombinant CYP2D6, luciferin-ME EGE luminescence; series mostly up to 57.1 µM; activity change, negative = inhibition: at the top concentration; further: nearly all actives have a fitted effect of over 60% in size;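 on activity change, negative = inhibition: luciferin methyl ether substrate demethylated by CYP2D6 with NADPH regeneration; on the % scale 0 is the no-effect control and ±100 the full control effect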
Summary of the method: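 Human CYP2D6 (5 nM) with 30 uM Luciferin-ME EGE (at Km) in 100 mM KPO4, compound preincubated 10 min, then NADPH regeneration system for 60 min at room temperature. Luciferin read by luminescence; normalized to 1.43 uM quinidine.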
Potency means the concentration at half of the fitted maximal effect.

Cytochrome P450 2D6 (Homo sapiens), sequence (P10635 whole entry, looked up): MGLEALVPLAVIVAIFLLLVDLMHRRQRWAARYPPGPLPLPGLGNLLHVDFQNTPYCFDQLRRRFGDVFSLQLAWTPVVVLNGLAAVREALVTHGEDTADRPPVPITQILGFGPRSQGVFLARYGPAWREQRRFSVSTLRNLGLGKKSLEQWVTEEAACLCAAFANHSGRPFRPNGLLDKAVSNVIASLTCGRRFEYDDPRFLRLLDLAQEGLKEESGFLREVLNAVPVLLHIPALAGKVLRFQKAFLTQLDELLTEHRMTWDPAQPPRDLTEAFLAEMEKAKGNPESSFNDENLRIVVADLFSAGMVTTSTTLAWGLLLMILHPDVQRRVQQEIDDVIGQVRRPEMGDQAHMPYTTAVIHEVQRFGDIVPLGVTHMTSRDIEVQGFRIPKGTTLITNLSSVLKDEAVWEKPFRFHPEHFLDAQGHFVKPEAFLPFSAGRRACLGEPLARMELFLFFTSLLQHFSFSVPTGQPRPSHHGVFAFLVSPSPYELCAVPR

Potency, active:
c1ccc(CNc2ccnc(-c3ccc4c(c3)OCO4)n2)cc1 1.58 µM
COc1cccc(-c2nccc(NCc3cccs3)n2)c1 0.316 µM
c1csc(CNc2ccnc(-c3ccc4c(c3)OCO4)n2)c1 0.501 µM
COc1c(O)cc2oc3cc(O)c(CC=C(C)C)c(O)c3c(=O)c2c1CC=C(C)C 31.6 µM

Activity change, negative = inhibition, inactive:
Cc1c(CC(C)(C)C(=O)O)n(Cc2ccc(Cl)cc2)c2ccc(F)cc12 -8.5%

target: Cytochrome P450 2C19 (Homo sapiens) (UniProt P33261); test: qHTS Assay for Inhibitors and Substrates of Cytochrome P450 2C19 (AID 899); conditions: recombinant CYP2C19, luciferin-H EGE luminescence; series mostly up to 57.1 µM; activity, negative = inhibition: at the top concentration; further: nearly all actives have a fitted effect of over 60% in size
Summary of the method: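 In 50mM KPO4, the reaction held 5nM enzyme and KM-level (10uM) Luciferin-H EGE; it ran 60 min at 37C after NADPH regeneration and a 10 min compound preincubation. Luminescence values were scaled to 57uM ketoconazole as complete inhibition.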

Cytochrome P450 2C19 (Homo sapiens), sequence (P33261 whole entry, looked up): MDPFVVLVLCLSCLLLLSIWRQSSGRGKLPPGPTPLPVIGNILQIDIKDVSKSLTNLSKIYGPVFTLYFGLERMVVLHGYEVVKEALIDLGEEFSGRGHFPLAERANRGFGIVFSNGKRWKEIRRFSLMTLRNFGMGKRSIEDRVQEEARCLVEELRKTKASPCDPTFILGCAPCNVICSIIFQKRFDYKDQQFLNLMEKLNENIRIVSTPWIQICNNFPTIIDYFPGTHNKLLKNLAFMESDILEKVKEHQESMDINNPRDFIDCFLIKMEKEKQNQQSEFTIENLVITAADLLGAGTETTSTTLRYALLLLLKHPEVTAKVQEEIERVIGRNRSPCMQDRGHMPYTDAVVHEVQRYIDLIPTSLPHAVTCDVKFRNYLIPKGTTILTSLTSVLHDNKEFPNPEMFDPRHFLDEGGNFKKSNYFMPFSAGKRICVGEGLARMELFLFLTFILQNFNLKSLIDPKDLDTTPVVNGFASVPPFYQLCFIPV

Potency, active:
COc1ccc(CNc2ccnc(-c3cccc(C#N)c3)n2)c(OC)c1 3.98 µM
c1ccc(CNc2ccnc(-c3ccc4c(c3)OCO4)n2)cc1 2 µM
COc1ccc(CNc2nc(-c3ccc4c(c3)OCO4)nc3ccccc23)c(OC)c1 7.94 µM
CN(C)c1ncnc2ccc(-c3ccccc3C(F)(F)F)cc12 3.98 µM
c1csc(CNc2ccnc(-c3ccc4c(c3)OCO4)n2)c1 5.01 µM
COc1c(O)cc2oc3cc(O)c(CC=C(C)C)c(O)c3c(=O)c2c1CC=C(C)C 10 µM
COC(=O)C1=C(C)NC(C)=C(C(=O)OCCSc2ccccc2)[C@@H]1C 0.199 µM

test system: not listed separately; test: qHTS Assay for Identification of Small Molecule Agonists for Hypoxia Response Element Signaling Pathway (AID 914; active means well fitted activation curve with a large enough effect in the signal ratio, with a control signal flat, not every such curve was filed as active; the % refers to the signal ratio; on activation: % of control where 0% means no effect); conditions: ME-180 (cervical carcinoma) HRE-bla reporter, beta-lactamase ratio, CoCl2, 17 h; activation: stronger effect = higher value
Summary of the method: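 Positive modulation of EC50 CoCl2-induced hypoxia response element signaling is measured in ME-180 cells with a beta-lactamase reporter. Compounds are titrated, incubation runs 17 hours, and %Activity derives from the blue/green ratio.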

activation, inactive:
COc1ccc(CNc2ccnc(-c3cccc(C#N)c3)n2)c(OC)c1 -5.53%

Potency, active:
O=c1c(-c2cc(F)cc(F)c2)nc2cnc(N3CCOCC3)nc2n1-c1ccccc1 2.51 µM
CN(C)c1ncc2nc(-c3cccs3)c(=O)n(C3CC3)c2n1 3.98 µM

target: Dual specificity protein kinase CLK4 (Homo sapiens) (UniProt Q9HAZ1); test: qHTS Assay for Inhibitors of CDC-like Kinase 4 (Kinase-Glo Assay) (AID 1770); conditions: recombinant Clk4, Kinase-Glo ATP depletion luminescence; series mostly up to 66.7 µM; activity, negative = inhibition: at the top concentration; further: nearly all actives have a fitted effect of over 65% in size; on activity, negative = inhibition: on the % scale 0 is the no-effect control and ±100 the full control effect
Summary of the method: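 Clk4 25 nM, RS peptide 100 uM, ATP 1 uM, pH 7.5 Tris, 10 mM MgCl2, 2.5 mM DTT; 4.5 h RT; ATP depletion read by Kinase-Glo luminescence.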

Dual specificity protein kinase CLK4 (Homo sapiens), sequence (Q9HAZ1 whole entry, looked up): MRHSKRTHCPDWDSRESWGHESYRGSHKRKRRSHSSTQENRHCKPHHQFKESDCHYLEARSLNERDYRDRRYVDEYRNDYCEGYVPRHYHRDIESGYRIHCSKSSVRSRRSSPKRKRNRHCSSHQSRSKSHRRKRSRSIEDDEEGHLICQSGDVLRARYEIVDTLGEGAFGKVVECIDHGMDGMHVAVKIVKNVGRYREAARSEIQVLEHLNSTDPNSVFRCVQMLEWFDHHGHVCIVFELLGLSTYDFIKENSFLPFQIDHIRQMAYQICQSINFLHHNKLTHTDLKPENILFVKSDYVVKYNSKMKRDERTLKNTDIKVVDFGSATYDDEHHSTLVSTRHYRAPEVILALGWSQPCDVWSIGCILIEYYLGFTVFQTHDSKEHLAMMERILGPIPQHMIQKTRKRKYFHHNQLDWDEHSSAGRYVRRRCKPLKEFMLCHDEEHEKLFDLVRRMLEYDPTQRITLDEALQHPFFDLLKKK

Potency, active:
COc1ccc(CNc2ccnc(-c3cccc(C#N)c3)n2)c(OC)c1 15.8 µM
COc1ccccc1CNc1nc(-c2cccnc2)nc2ccccc12 12.6 µM
COc1cccc(-c2nccc(NCc3cccs3)n2)c1 8.91 µM
COc1ccccc1-c1ccc2ncnc(N(C)Cc3ccco3)c2c1 8.91 µM

activity, negative = inhibition, inactive:
COc1cccc(-c2nc(NCc3ccc(OC)cc3OC)c3ccccc3n2)c1 -20.6%
COc1ccc(CNc2nc(-c3ccc4c(c3)OCO4)nc3ccccc23)c(OC)c1 -5.73%
COc1cccc(Cn2c(=O)c(-c3ccc(Cl)cc3)nc3cnc(OC)nc32)c1 2.46%
c1ccc(CNc2nc(-c3ccc4c(c3)OCO4)nc3ccccc23)cc1 -17.3%
CN(C)c1ncc2nc(-c3cccs3)c(=O)n(-c3ccccc3)c2n1 -14.2%
N#CCCn1c(=O)c(-c2ccc(Cl)cc2)nc2cnc(Nc3ccccc3)nc21 -4.92%
Cc1noc(C)c1-c1nc(Nc2ccc(F)cc2)c2ccccc2n1 -10.8%
Cc1nc2cnc(N(C)C)nc2n(-c2ccccc2)c1=O -29.3%
COc1cccc(Nc2ncc3nc(-c4ccccc4)c(=O)n(C)c3n2)c1 -11.9%
Cn1cc(-c2nc3cnc(N4CCOCC4)nc3n(CCC#N)c2=O)c2ccccc21 -6.7%
CCNc1ncc2nc(-c3ccccc3)c(=O)n(C)c2n1 -7.31%
COc1ccc(-c2nc3cnc(Nc4cccc(OC)c4)nc3n(Cc3cccs3)c2=O)cc1 0.123%
O=c1c(-c2ccccc2)nc2cncnc2n1-c1ccccc1 -13.7%
O=c1c(-c2cccs2)nc2cnc(N3CCOCC3)nc2n1CCc1ccccc1 -6.75%
Cn1c(=O)c(-c2ccccc2)nc2cnc(Nc3ccccc3)nc21 -8.5%
COc1cccc(Cn2c(=O)c(-c3ccc(Cl)cc3)nc3cnc(N4CCNCC4)nc32)c1 -22%

target: Dual specificity protein kinase CLK4 (Homo sapiens) (UniProt Q9HAZ1); test: qHTS Assay for Inhibitors of CDC-like Kinase 4 (ADP-Glo Assay) (AID 1771); conditions: recombinant CLK4, ADP-Glo luminescence; series mostly up to 80 µM; activity change, negative = inhibition: at the top concentration; further: nearly all actives have a fitted effect of over 70% in size; on activity change, negative = inhibition: on the % scale 0 is the no-effect control and ±100 the full control effect
Summary of the method: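 25 nM Clk4 with 100 uM RS repeat peptide and 1 uM ATP (final) in buffer with 2 mM MgCl2, 0.5 mM EGTA, 2.5 mM DTT, 0.01% Triton X-100; 1 h at room temperature; ADP-Glo luminescence for ADP formed.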

Potency, active:
COc1ccc(CNc2ccnc(-c3cccc(C#N)c3)n2)c(OC)c1 10 µM
COc1ccccc1CNc1nc(-c2cccnc2)nc2ccccc12 10 µM
COc1cccc(-c2nccc(NCc3cccs3)n2)c1 8.91 µM
c1csc(CNc2ccnc(-c3ccc4c(c3)OCO4)n2)c1 22.4 µM
COc1ccccc1-c1ccc2ncnc(N(C)Cc3ccco3)c2c1 14.1 µM

Activity change, negative = inhibition, inactive:
COc1cccc(-c2nc(NCc3ccc(OC)cc3OC)c3ccccc3n2)c1 -28.5%
COc1ccc(CNc2nc(-c3ccc4c(c3)OCO4)nc3ccccc23)c(OC)c1 -6.74%
COc1cccc(Cn2c(=O)c(-c3ccc(Cl)cc3)nc3cnc(OC)nc32)c1 -0.755%
c1ccc(CNc2nc(-c3ccc4c(c3)OCO4)nc3ccccc23)cc1 -21.6%
CN(C)c1ncc2nc(-c3cccs3)c(=O)n(-c3ccccc3)c2n1 -14.1%
N#CCCn1c(=O)c(-c2ccc(Cl)cc2)nc2cnc(Nc3ccccc3)nc21 9.32%
Cc1noc(C)c1-c1nc(Nc2ccc(F)cc2)c2ccccc2n1 -7.28%
Cc1nc2cnc(N(C)C)nc2n(-c2ccccc2)c1=O -22.3%
COc1cccc(Nc2ncc3nc(-c4ccccc4)c(=O)n(C)c3n2)c1 -12.7%
Cn1cc(-c2nc3cnc(N4CCOCC4)nc3n(CCC#N)c2=O)c2ccccc21 -9.17%
CCNc1ncc2nc(-c3ccccc3)c(=O)n(C)c2n1 -9.72%
COCCn1c(=O)c(-c2cccs2)nc2cnc(N3CCOCC3)nc21 -5.44%
O=c1c(-c2ccccc2)nc2cncnc2n1-c1ccccc1 -17.4%
O=c1c(-c2cccs2)nc2cnc(N3CCOCC3)nc2n1CCc1ccccc1 -3.39%
Cn1c(=O)c(-c2ccccc2)nc2cnc(Nc3ccccc3)nc21 -7.92%
COc1cccc(Cn2c(=O)c(-c3ccc(Cl)cc3)nc3cnc(N4CCNCC4)nc32)c1 -4.22%
